# Measurements: the supplement of paper PMC8728848
# Shown is part of a subset that was picked to be rich in the strongest signals.
# B1: Epa6 (Candida glabrata), Q6DTM7_CANGB (protein)
# chain: MGSSHHHHHHSSGLVPRGSHMKDDYSSSLSNNNLGWTDPTEFPLGCSPNVTTPKNGLSMELYSYDYLKSGSNPCWDAAYLDPNYPRTGYKSHRLLAKVENVAGNINFYYHAPMGCTSLFDTLPQAYNYRTPLTMTNFTMLLYGYFKPKVTGYHTFTISADDLLFVNFGAGNAFDCCKRESSADDFGNYQAYAVWGSQTAKDDLTVHLDAGLYYPIRIFFNNRDNDGALSLTLKTESDPNPVIDFSDYFYSFDDTKDGCPGLVSYDTS
# How the values were obtained:
# Experiment in all cases: glycan array binding signal (z-score within array); higher = stronger binding
# Conditions in all cases: glycan notation: IUPAC condensed, linker removed
# [1] = target: Fuc(a1-2)Gal(b1-3)[Fuc(a1-4)]GlcNAc(b1-2)Man(a1-3)[Fuc(a1-2)Gal(b1-3)[Fuc(a1-4)]GlcNAc(b1-2)Man(a1-3)]Man(b1-4)GlcNAc(b1-4)GlcNAc
# Method in brief: (§1)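 Negative Z-scores can be read as non-binding. The Z-score is calculated within each array and then averaged across arrays of one protein sequence at different concentrations or buffers and across linkers. Arrays, 3228 in all, were curated from the Consortium for Functional Glycomics database and kept only where the protein sequence was available.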
# Fuc(a1-2)Gal(b1-4)Glc = target: Fuc(a1-2)Gal(b1-4)Glc
# Method in brief: as §1
# [2] = target: Fuc(a1-2)Gal(b1-4)GlcNAc(b1-2)[Fuc(a1-2)Gal(b1-4)GlcNAc(b1-4)]Man(a1-3)[Fuc(a1-2)Gal(b1-4)GlcNAc(b1-2)Man(a1-6)]Man(b1-4)GlcNAc(b1-4)GlcNAc
# Method in brief: as §1
# [3] = target: Fuc(a1-2)Gal(b1-4)GlcNAc(b1-6)GalNAc
# Method in brief: as §1
# [4] = target: Fuc(a1-2)Gal(b1-4)[Fuc(a1-3)]GlcNAc(b1-2)Man(a1-3)[Fuc(a1-2)Gal(b1-4)[Fuc(a1-3)]GlcNAc(b1-2)Man(a1-6)]Man(b1-4)GlcNAc(b1-4)[Fuc(a1-6)]GlcNAc
# Method in brief: as §1
# [5] = target: Fuc(a1-2)[Gal(a1-3)]Gal(b1-3)GlcNAc(b1-2)Man(a1-3)[Fuc(a1-2)[Gal(a1-3)]Gal(b1-3)GlcNAc(b1-2)Man(a1-6)]Man(b1-4)GlcNAc(b1-4)GlcNAc
# Method in brief: as §1
# [6] = target: Fuc(a1-2)[Gal(a1-3)]Gal(b1-4)GlcNAc(b1-2)Man
# Method in brief: as §1
# Fuc(a1-3)GlcNAc = target: Fuc(a1-3)GlcNAc
# Method in brief: as §1
# [7] = target: Fuc(a1-3)[Gal3S(b1-4)]GlcNAc6S
# Method in brief: as §1
# Fuc(b1-3)GlcNAc = target: Fuc(b1-3)GlcNAc
# Method in brief: as §1
# [8] = target: Gal(a1-3)Gal(b1-4)GlcNAc(b1-2)Man(a1-3)[Gal(a1-3)Gal(b1-4)GlcNAc(b1-2)Man(a1-6)]Man(b1-4)GlcNAc(b1-4)GlcNAc
# Method in brief: as §1
# Gal(a1-3)GalNAc = target: Gal(a1-3)GalNAc
# Method in brief: as §1
# [9] = target: Gal(a1-4)Gal(b1-3)GlcNAc(b1-2)Man(a1-3)[Gal(a1-4)Gal(b1-3)GlcNAc(b1-2)Man(a1-6)]Man(b1-4)GlcNAc(b1-4)GlcNAc
# Method in brief: as §1
# Gal(a1-4)Gal(b1-4)GlcNAc = target: Gal(a1-4)Gal(b1-4)GlcNAc
# Method in brief: as §1
# [10] = target: Gal(a1-4)Gal(b1-4)GlcNAc(b1-2)Man(a1-3)[Gal(a1-4)Gal(b1-4)GlcNAc(b1-2)Man(a1-6)]Man(b1-4)GlcNAc(b1-4)GlcNAc
# Method in brief: as §1
# [11] = target: Gal(a1-4)Gal(b1-4)GlcNAc(b1-3)Gal(b1-4)Glc
# Method in brief: as §1
# Gal(a1-6)Glc = target: Gal(a1-6)Glc
# Method in brief: as §1
# Gal(b1-2)Gal = target: Gal(b1-2)Gal
# Method in brief: as §1
# Gal(b1-3)Gal(b1-4)GlcNAc = target: Gal(b1-3)Gal(b1-4)GlcNAc
# Method in brief: as §1
# [12] = target: Gal(b1-3)GalNAc(a1-3)[Fuc(a1-2)]Gal(b1-4)Glc
# Method in brief: as §1
# [13] = target: Gal(b1-3)GalNAc(a1-3)[Fuc(a1-2)]Gal(b1-4)GlcNAc
# Method in brief: as §1
# [14] = target: Gal(b1-3)GalNAc(b1-4)Gal(b1-4)Glc
# Method in brief: as §1
# [15] = target: Gal(b1-3)GlcNAc(b1-3)Gal(b1-4)GlcNAc(b1-6)[Gal(b1-3)GlcNAc(b1-3)]Gal(b1-4)Glc
# Method in brief: as §1
# [16] = target: Gal(b1-3)[Fuc(a1-4)]GlcNAc(b1-2)Man
# Method in brief: as §1
# Gal(b1-4)GlcNAc(b1-2)Man = target: Gal(b1-4)GlcNAc(b1-2)Man
# Method in brief: as §1
# [17] = target: Gal(b1-4)GlcNAc(b1-2)[Gal(b1-4)GlcNAc(b1-6)]Man(a1-6)[Gal(b1-4)GlcNAc(b1-2)Man(a1-3)]Man(b1-4)GlcNAc(b1-4)GlcNAc
# Method in brief: as §1
# [18] = target: Gal(b1-4)GlcNAc(b1-3)Gal(b1-3)GlcNAc
# Method in brief: as §1
# [19] = target: Gal(b1-4)GlcNAc(b1-3)Gal(b1-4)GlcNAc(b1-3)Gal(b1-4)GlcNAc(b1-3)Gal(b1-4)GlcNAc(b1-2)Man(a1-3)[Gal(b1-4)GlcNAc(b1-3)Gal(b1-4)GlcNAc(b1-3)Gal(b1-4)GlcNAc(b1-3)Gal(b1-4)GlcNAc(b1-2)Man(a1-6)]Man(b1-4)GlcNAc(b1-4)GlcNAc
# Method in brief: as §1
# Gal3S6S(b1-4)GlcNAc = target: Gal3S6S(b1-4)GlcNAc
# Method in brief: as §1
# [20] = target: GalNAc(b1-3)Gal(a1-4)Gal(b1-4)GlcNAc
# Method in brief: as §1
# GalNAc(b1-4)GlcNAc = target: GalNAc(b1-4)GlcNAc
# Method in brief: as §1
# GalNAc3S(b1-4)GlcNAc = target: GalNAc3S(b1-4)GlcNAc
# Method in brief: as §1
# Glc(a1-6)Glc(a1-6)Glc = target: Glc(a1-6)Glc(a1-6)Glc
# Method in brief: as §1
# [21] = target: GlcNAc(a1-4)Gal(b1-3)GlcNAc
# Method in brief: as §1
# [22] = target: GlcNAc(a1-4)Gal(b1-4)GalNAc
# Method in brief: as §1
# [23] = target: GlcNAc(b1-3)Gal(b1-4)GlcNAc(b1-3)Gal(b1-4)GlcNAc(b1-2)Man(a1-3)[GlcNAc(b1-3)Gal(b1-4)GlcNAc(b1-3)Gal(b1-4)GlcNAc(b1-2)Man(a1-6)]Man(b1-4)GlcNAc(b1-4)[Fuc(a1-6)]GlcNAc
# Method in brief: as §1
# GlcNAc(b1-3)Man = target: GlcNAc(b1-3)Man
# Method in brief: as §1
# [24] = target: GlcNAc(b1-4)Gal(b1-4)GlcNAc
# Method in brief: as §1
# [25] = target: Man(a1-3)[Man(a1-6)]Man(a1-6)[Man(a1-3)]Man
# Method in brief: as §1
# Man(b1-4)GlcNAc = target: Man(b1-4)GlcNAc
# Method in brief: as §1
# [26] = target: Neu5Ac(a2-3)Gal(b1-3)GlcNAc(b1-4)Gal(b1-4)Glc
# Method in brief: as §1
# [27] = target: Neu5Ac(a2-3)Gal(b1-4)GlcNAc(b1-2)[Neu5Ac(a2-3)Gal(b1-4)GlcNAc(b1-4)]Man(a1-3)[GlcNAc(b1-4)][Neu5Ac(a2-3)Gal(b1-4)GlcNAc(b1-4)Man(a1-6)]Man(b1-4)GlcNAc(b1-4)GlcNAc
# Method in brief: as §1
# [28] = target: Neu5Ac(a2-3)Gal(b1-4)GlcNAc(b1-3)Gal
# Method in brief: as §1
# [29] = target: Neu5Ac(a2-3)Gal(b1-4)GlcNAc6S
# Method in brief: as §1
# [30] = target: Neu5Ac(a2-3)Gal(b1-4)[Fuc(a1-3)]GlcNAc6S
# Method in brief: as §1
# [31] = target: Neu5Ac(a2-6)Gal(b1-4)GlcNAc(b1-2)Man(a1-3)Man(b1-4)GlcNAc(b1-4)GlcNAc
# Method in brief: as §1
# [32] = target: Neu5Ac(a2-6)Gal(b1-4)GlcNAc(b1-2)Man(a1-3)[Gal(b1-4)GlcNAc(b1-2)Man(a1-6)]Man(b1-4)GlcNAc(b1-4)GlcNAc
# Method in brief: as §1
# [33] = target: Neu5Ac(a2-6)Gal(b1-4)GlcNAc(b1-2)[Neu5Ac(a2-6)Gal(b1-4)GlcNAc(b1-4)]Man(a1-3)[GlcNAc(b1-4)][Neu5Ac(a2-6)Gal(b1-4)GlcNAc(b1-2)[Neu5Ac(a2-6)Gal(b1-4)GlcNAc(b1-6)]Man(a1-6)]Man(b1-4)GlcNAc(b1-4)GlcNAc
# Method in brief: as §1
# [34] = target: Neu5Ac(a2-6)Gal(b1-4)GlcNAc(b1-2)[Neu5Ac(a2-6)Gal(b1-4)GlcNAc(b1-6)]Man(a1-6)[Neu5Ac(a2-6)Gal(b1-4)GlcNAc(b1-2)Man(a1-3)][GlcNAc(b1-4)]Man(b1-4)GlcNAc(b1-4)GlcNAc
# Method in brief: as §1
# [35] = target: Neu5Ac(a2-6)Gal(b1-4)GlcNAc(b1-3)Gal(b1-4)GlcNAc(b1-6)[Gal(b1-3)]GalNAc
# Method in brief: as §1
# [36] = target: Neu5Ac(a2-8)Neu5Ac(a2-3)Gal(b1-4)Glc
# Method in brief: as §1
# [37] = target: Neu5Gc(a2-3)Gal(b1-3)[Fuc(a1-4)]GlcNAc
# Method in brief: as §1
# [38] = target: Neu5Gc(a2-3)Gal(b1-4)GlcNAc(b1-3)Gal(b1-4)GlcNAc(b1-2)Man(a1-3)[Neu5Gc(a2-3)Gal(b1-4)GlcNAc(b1-3)Gal(b1-4)GlcNAc(b1-2)Man(a1-6)]Man(b1-4)GlcNAc(b1-4)GlcNAc
# Method in brief: as §1
# Neu5Gc(a2-6)GalNAc = target: Neu5Gc(a2-6)GalNAc
# Method in brief: as §1
binder,measurement,setting,value
B1,glycan array binding signal (z-score),[1],-0.229
same,glycan array binding signal (z-score),Fuc(a1-2)Gal(b1-4)Glc,-0.123
same,glycan array binding signal (z-score),[2],-0.318
same,glycan array binding signal (z-score),[3],-0.062
same,glycan array binding signal (z-score),[4],-0.257
same,glycan array binding signal (z-score),[5],0.454
same,glycan array binding signal (z-score),[6],0.197
same,glycan array binding signal (z-score),Fuc(a1-3)GlcNAc,-0.304
same,glycan array binding signal (z-score),[7],-0.263
same,glycan array binding signal (z-score),Fuc(b1-3)GlcNAc,-0.331
same,glycan array binding signal (z-score),[8],3.7
same,glycan array binding signal (z-score),Gal(a1-3)GalNAc,4.17
same,glycan array binding signal (z-score),[9],6.23
same,glycan array binding signal (z-score),Gal(a1-4)Gal(b1-4)GlcNAc,4.65
same,glycan array binding signal (z-score),[10],4.02
same,glycan array binding signal (z-score),[11],4.42
same,glycan array binding signal (z-score),Gal(a1-6)Glc,8.63
same,glycan array binding signal (z-score),Gal(b1-2)Gal,6.14
same,glycan array binding signal (z-score),Gal(b1-3)Gal(b1-4)GlcNAc,10
same,glycan array binding signal (z-score),[12],4.95
same,glycan array binding signal (z-score),[13],5.98
same,glycan array binding signal (z-score),[14],3.9
same,glycan array binding signal (z-score),[15],0.257
same,glycan array binding signal (z-score),[16],-0.112
same,glycan array binding signal (z-score),Gal(b1-4)GlcNAc(b1-2)Man,-0.283
same,glycan array binding signal (z-score),[17],-0.198
same,glycan array binding signal (z-score),[18],-0.26
same,glycan array binding signal (z-score),[19],0.07
same,glycan array binding signal (z-score),Gal3S6S(b1-4)GlcNAc,-0.306
same,glycan array binding signal (z-score),[20],-0.126
same,glycan array binding signal (z-score),GalNAc(b1-4)GlcNAc,-0.234
same,glycan array binding signal (z-score),GalNAc3S(b1-4)GlcNAc,-0.313
same,glycan array binding signal (z-score),Glc(a1-6)Glc(a1-6)Glc,-0.312
same,glycan array binding signal (z-score),[21],-0.306
same,glycan array binding signal (z-score),[22],-0.297
same,glycan array binding signal (z-score),[23],-0.255
same,glycan array binding signal (z-score),GlcNAc(b1-3)Man,-0.263
same,glycan array binding signal (z-score),[24],-0.357
same,glycan array binding signal (z-score),[25],-0.281
same,glycan array binding signal (z-score),Man(b1-4)GlcNAc,-0.332
same,glycan array binding signal (z-score),[26],-0.269
same,glycan array binding signal (z-score),[27],-0.343
same,glycan array binding signal (z-score),[28],-0.336
same,glycan array binding signal (z-score),[29],-0.347
same,glycan array binding signal (z-score),[30],-0.347
same,glycan array binding signal (z-score),[31],-0.325
same,glycan array binding signal (z-score),[32],-0.301
same,glycan array binding signal (z-score),[33],-0.311
same,glycan array binding signal (z-score),[34],-0.33
same,glycan array binding signal (z-score),[35],0.25
same,glycan array binding signal (z-score),[36],-0.347
same,glycan array binding signal (z-score),[37],-0.331
same,glycan array binding signal (z-score),[38],-0.311
same,glycan array binding signal (z-score),Neu5Gc(a2-6)GalNAc,-0.311
